An excerpt weighted towards active compounds, which were near 22% of everything screened.
LmPK inh – inhibitors of Leishmania mexicana pyruvate kinase; 290,000 compounds, 0.37% hits; Q27686; Potency, µM (doses to about 57.5 µM), for the others: at the top dose activity change, negative = inhibition, hits mostly inhibitors; AID 1721; purified LmPK, Kinase-Glo ATP luminescence, 1 h; also: potency is read from the fitted curve at half-maximal effect; % is scaled to controls: 0 for no effect and ±100 for the full control effect
Target sequence (Q27686 whole entry, looked up): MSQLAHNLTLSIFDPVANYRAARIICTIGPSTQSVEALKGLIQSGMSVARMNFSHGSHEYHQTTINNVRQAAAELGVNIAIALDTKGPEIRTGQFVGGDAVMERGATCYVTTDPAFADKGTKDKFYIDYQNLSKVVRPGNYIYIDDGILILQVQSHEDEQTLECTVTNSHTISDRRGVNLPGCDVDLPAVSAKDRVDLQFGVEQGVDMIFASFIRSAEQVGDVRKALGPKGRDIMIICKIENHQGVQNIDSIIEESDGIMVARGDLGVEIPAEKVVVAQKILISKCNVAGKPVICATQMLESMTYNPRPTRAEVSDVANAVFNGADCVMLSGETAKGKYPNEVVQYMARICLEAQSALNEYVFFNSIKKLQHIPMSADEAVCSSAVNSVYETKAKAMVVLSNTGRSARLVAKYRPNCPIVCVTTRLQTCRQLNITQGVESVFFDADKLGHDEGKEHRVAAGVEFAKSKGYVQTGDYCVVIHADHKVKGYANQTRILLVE
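Purified LmPK (0.1 nM) with 0.5 mM PEP and 0.1 mM ADP in imidazole buffer pH 7.2 with MgCl2/KCl, 1 h at room temperature. ATP formed was read by luciferase luminescence and normalized to no-enzyme and uninhibited controls.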
CHX counter – counter-screen hit for Shiga toxin inhibitors, cycloheximide | cell reporter, cycloheximide protein synthesis inhibition counterscreen | max response, % | 300,000 compounds, 12% hits; in the data active = max response mostly above about 13%, no sharp cut-off; inactive = mostly below about 14%; also: read at 38.3 µM for the half of the compounds with a filed dose; 0% is about no effect
Pf growth 48h – inhibits P. falciparum growth in the first generation, 48 h; P. falciparum luciferase growth in erythrocytes, 48 h; Potency, µM (titrated, usually from 28.7 µM), for the others: at the top dose activity change, negative = inhibition, hits mostly inhibitors; AID 504832; 310,000 compounds, 5.9% hits; also: potency is read from the fitted curve at half-maximal effect; % is scaled to controls: 0 for no effect and ±100 for the full control effect
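Luciferase-expressing P. falciparum in infected erythrocytes (2% hematocrit, 0.1% parasitemia final) in RPMI 1640/0.5% Albumax were exposed to compound for 48 hours at 37 C, 5% CO2; growth read as luminescence.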
Shiga inhibitor – Shiga toxin inhibition | Vero cells, Shiga toxin protein synthesis inhibition reporter | inhibition, % at 38.7 µM | 290,000 compounds, 9.2% hits; in the data active = inhibition mostly above about 28%, no sharp cut-off; inactive = mostly below about 43%; also: 0% is about no effect
Pf growth 96h – P. falciparum growth inhibition at 96 hour, primary screen for plastid delayed-death inhibitors | P. falciparum luciferase reporter growth, 96 h | 320,000 compounds, 6.9% hits | AID 504834 | Potency, µM (highest dose often 28.7 µM), inactives show at the top dose activity change, negative = inhibition, actives largely listed as inhibitors; also: potency is read from the fitted curve at half-maximal effect; % is scaled to controls: 0 for no effect and ±100 for the full control effect
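Two-generation exposure (96 h) targets delayed-death phenotype. Reporter parasites carrying integrated firefly luciferase, in red cells at 2% hematocrit and 0.05% parasitemia final, kept at 37 C, 5% CO2; luminescence loss indicates inhibition.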
* marks the source's active call; other numbers are inactive results; ? = inconclusive; · = no result given; [ ] = another dose, or the depositor's remark. Unless noted, calls follow the shape of the dose curve; as a rule, active = well fitted inhibition curve with a large enough effect; inconclusive = small, poorly fitted or top-dose-only effect, or another doubt; inactive = no such curve, though single readings can be large or run the other way.

SMILES	LmPK inh	CHX counter	Pf growth 48h	Shiga inhibitor	Pf growth 96h
O=c1cc(-c2ccccc2F)oc2ccccc12	1%	28*	349%	59*	356%
O=C(COC(=O)C1C2CC3OC(=O)C1C3C2)Nc1cccc(Cl)c1 (stereo not drawn)	-2%	4	-6%	3	?
CN(C)S(=O)(=O)c1cccc(C(=O)Nc2ccccc2[N+](=O)[O-])c1	1%	18*	41%	51*	-5%
Cc1cc(C(=O)COC(=O)c2ccc(O)cc2O)c(C)n1-c1ccccc1	·	·	124%	·	290%
Cc1cccc(NC(=O)CSc2nnc(-c3ccccc3C)o2)c1	1%	37*	500%	69*	-25%
COC(=O)c1nn(-c2ccc(C)cc2)c2nnc(Cc3ccccc3)c(=O)n12	2%	10	22%	-2	30%
CC(NC(=O)C1CCN(S(=O)(=O)c2ccc(Br)s2)CC1)c1ccccc1 (stereo not drawn)	2%	12	0%	16	24%
Cc1ccc2cc(/C=N/NC(=O)[C@H]3C[C@@H]3c3ccccc3)c(Cl)nc2c1	2%	16*	2.9µM*	10	2.1µM*
BrC(/C=N/Nc1nc(N2CCOCC2)nc(N2CCOCC2)n1)=C/c1ccccc1	1%	1	12µM*	-8	0%
CN(C)C(=O)CSc1ccc(S(=O)(=O)N2CCCC2)cn1	·	·	?	·	-1%
COc1ccc(CCN(C)C(=O)CN2C(=O)NC3(CCCCC3C)C2=O)cc1OC (stereo not drawn)	·	·	-17%	·	-1%
Cc1c(C(=O)N2CCc3ccccc3C2)oc2ccccc12	1%	39*	44%	74*	2%
COC(=O)N(C)c1nc2ccccc2s1	-7%	36*	92%	65	-9%
CCOc1cc(/C=N/Nc2ccccc2Cl)ccc1OCC(=O)O	6%	15	0%	9	41%
CCCS(=O)(=O)N1CCN(C2CCC(C)CC2)CC1 (stereo not drawn)	-2%	4	30%	-3	10µM*
CN1CC=C(/C=C/c2ccc(-c3ccccc3)cc2)CC1	3%	43*	?	84*	13µM*
CCN(CC(=O)Nc1ccc([N+](=O)[O-])cc1OC)c1ccccc1	1%	-4	?	23	9.3µM*
CN1CCN(c2cnn(-c3ccccc3)c(=O)c2Br)CC1	-1%	29*	37%[5.75 µM]	53*	?
Cc1ccc(C)c(OCc2cc(C(=O)N3CCN(c4ccccc4)CC3)no2)c1	-8%	93*	4%	98*	-8%
CS(=O)(=O)N1CCN(c2ccc([N+](=O)[O-])cc2F)CC1	-5%	8	20%	16	96%
CCn1c(SCC(=O)Nc2ccc(F)cc2)nnc1C1CC1	-5%	19*	40%	23	?
CC1CC(NS(=O)(=O)c2cccs2)CC(C)(C)C1 (stereo not drawn)	0%	-1	·	3	13%
Cc1c(C(=O)OCC(=O)c2ccc3c(c2)OCCO3)oc2ccccc12	-4%	36*	12%	59*	?
O=C(NCCC1CCCCN1S(=O)(=O)c1ccc(F)cc1)C(=O)NCc1cccnc1 (stereo not drawn)	·	·	2%	·	?
CC1C/C(=C/c2cccn2C)C(=O)/C(=C/c2cccn2C)C1 (stereo not drawn)	1%	29*	·	49*	?
SMILES	LmPK inh	CHX counter	Pf growth 48h	Shiga inhibitor	Pf growth 96h
CCOc1ccccc1NC(=O)CCN(c1ccc(C)cc1)S(=O)(=O)c1ccccc1	0%	-1	?	12	12µM*
CC(CCc1ccccc1)N1CCN(Cc2ccccc2)CC1 (stereo not drawn)	-2%	-6	26%	-3	12µM*
Cc1cc(C)cc(C(=O)Nc2nnc(SCC(=O)N3CCCc4ccccc43)s2)c1	-4%	2	15%	-4	10%
Cc1cccc(N/N=C/c2ccncc2)c1	-4%	34*	?	45*	?
COc1ccc(CSc2nnc(N)s2)cc1F	1%	43*	38%	86*	?
CCOC(=O)c1[nH]c(C)c(C(=O)O)c1C	12%	-8	·	-15	0%
COC(=O)c1cccc(/C=N/NC(N)=S)c1O	-7%	27*	?	26	?
Cc1ccc(NC(=O)COc2ccc(C3SCCS3)cc2)cc1	2%	17	8%	16	22%
Cc1ccc(Nc2c(-c3ccc(C)o3)nc3ncccn23)cc1	1%	21*	-10%	54*	5%
O=C(OCc1ccc(COC(=O)c2cccnc2Cl)cc1)c1cccnc1Cl	0%	-1	32%	-6	13%
CS(=O)(=O)N(CC(=O)NCCSCc1ccccc1Cl)c1ccc(F)cc1	8%	2	9%	-10	-10%
CCc1ccc(C(=O)CSc2nc(N)cc(=O)[nH]2)cc1	4%	1	83%	-17	10µM*
Cc1[nH]c2ccccc2c1C(=O)COC(=O)c1c(-c2c(F)cccc2Cl)noc1C	4%	-7	?	-13	?
Cc1nc2ccc(S(=O)(=O)Nc3ccc(-c4nc5cccnc5s4)cc3)cc2s1	-1%	37*	77%	49*	39%
COc1cccc(NC(=O)c2ccc(NS(=O)(=O)c3cccs3)cc2)c1	·	·	10%	·	0%
Cc1ccc(S(=O)(=O)N(C)C)cc1NC(=O)COC(=O)c1ccc2c(=O)n3c(nc2c1)CCC3	·	·	?	·	2%
c1ccc2[nH]c(NC3=NCCC3)nc2c1	1%	-1	?	-13	?
CC(Sc1nnc(-c2ccc(OC(F)F)cc2)n1N)C(=O)NCC1CCCO1 (stereo not drawn)	·	·	?	·	6%
CC(C)(C)c1ccc(-c2nnc(SCC(=O)NC3CC3)o2)cc1	·	·	2.1µM*	·	1.3µM*
CCOCCCNC(=O)c1cc2c(s1)-c1ccccc1SC2	-3%	16	2.6µM*	63*	5.2µM*
CCOC(=O)C(/C(N)=N/C(=O)Nc1ccccc1)=C(\C)O	-5%	1	-5%	-10	9.3µM*
CCCCCc1ccc(-c2cn(Cc3ccc(C)cc3)nn2)cc1	-2%	8	?	12	?
CNC1=C(N(C(C)=O)c2ccc(Br)cc2)C(=O)c2ccccc2C1=O	-3%	-8	0.042µM*	-13	0.029µM*
O=C(Nc1ccc2c(c1)OCO2)c1ccccc1	3%	53*	95%	87*	3%
